The test system of one assay is CRL-7250. Nature of the assay: Cytotoxic Profiling of Annotated Libraries Using Quantitative High-Throughput Screening (AID 1296008). Further: potency means the concentration at half of the fitted maximal effect. On max response: on the % scale 0 is the no-effect control and ±100 the full control effect. To be noted: Five cell lines viability, CellTiter-Glo ATP luminescence, 48-72 h; max response: active compounds read low. In short, it runs like this: (§1)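 Cells exposed to compounds for 48 or 72 hr at 37 degrees Celsius. Viability read as ATP-coupled luminescence with CellTiter-Glo after 10 min at room temperature.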
A general note: ATP-based viability assays read luminescence as a measure of living cells.

For a further assay, the system named is HEK293. The assay is described as above. The following applies: Five cell lines viability, CellTiter-Glo ATP luminescence, 48-72 h; max response: active compounds read low. In short, it runs like this:
as §1

The test system of assay [1] is HaCat. Described as above. To be noted: Five cell lines viability, CellTiter-Glo ATP luminescence, 48-72 h; max response: active compounds read low. The gist of the method: as §1
The subject of the next assay is NIH3T3. The assay is described as above. To be noted: Five cell lines viability, CellTiter-Glo ATP luminescence, 48-72 h; max response: active compounds read low. In short, it runs like this:
as §1

For assay [2], the system named is HACAT. Nature of the assay: qHTS assay to identify novel small-molecules to repurpose for Merkel cell carcinoma treatment (AID 1296009). The following applies: MCC and control cell lines, CellTiter-Glo viability, 72 h; at 44.8 µM (top of the series) unless noted. In short, it runs like this: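 Cells were treated for 72 hr at 37 degree celsius with compounds in 8- or 11-point dose response. Viability was read by CellTiter-Glo luminescence, normalized to no-cell (cytotoxicity) and DMSO controls.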

Inconclusive results are not listed. The source made the active and inactive calls. The call rests on the fitted dose curve; in most records, active means well fitted inhibition curve with a large enough effect; inconclusive means small, poorly fitted or top-dose-only effect; inactive means flat fitted curve, though single readings scatter.
Further: nearly all actives have a fitted effect of over 60% in size.

Regarding `CC(=O)OC(C)(C)/C=C/C(=O)C(C)(O)C1C(O)CC2(C)C3CC=C(C(C)(C)C(=O)O)C(CC(=O)O)C3(C)C(=O)CC12C` (stereo unspecified), the values for the max response in the assay on CRL-7250 and in the assay on HEK293 were 2% (inactive) and -1.12% (inactive), respectively. The compound was classed as inactive in the assay with HaCat [1] and in the assay with NIH3T3. Also, the outcome in the assay on HACAT [2] is “inactive [at 17.4 µM]”.

For `CC(C)NCCCn1c(Sc2cc3c(cc2I)OCO3)nc2c(N)ncnc21`, the Potency in the assay on CRL-7250 was 0.411 µM (active); with HEK293, 0.184 µM (active); with HaCat [1], 0.231 µM (active); with NIH3T3 it was 0.291 µM (active).

For `C=CC(=O)Nc1ccc(CN2C(=O)N(c3cc(OC)cc(OC)c3)Cc3cnc(Nc4ccc(N5CCN(C)CC5)cc4)nc32)cc1`, the Potency in the assay on CRL-7250 is 0.411 µM (active); with HEK293, 11.6 µM (active); in the assay with HaCat [1] it was 5.17 µM (active); in the assay with NIH3T3, 8.2 µM (active).

Take `N#Cc1cc(-c2ccnc(Nc3ccc(N4CCOCC4)cc3)n2)ccc1OC1CCOCC1`: the Potency in the assay with CRL-7250 was 4.11 µM (active); in the assay on HEK293, 7.31 µM (active); with NIH3T3, 11.6 µM (active). In addition, the compound was called inactive with HaCat [1] and in the assay with HACAT [2].

With `CC[C@@H](Nc1c(Nc2cccc(C(=O)N(C)C)c2O)c(=O)c1=O)c1cc(C(C)C)co1`, the max response in the assay with CRL-7250 is 4.29% (inactive); in the assay on HEK293 it was -14.3% (inactive); with NIH3T3, -6.94% (inactive). For the same compound, the compound was classed as inactive with HaCat [1] and in the assay with HACAT [2].

Consider `Nc1nc(O)c(C2=C3C(=Nc4ccccc43)C(=O)NCC2)[nH]1`, for which the max response was -2.87% (inactive) in the assay with CRL-7250, -2.48% (inactive) with HEK293, -1.91% (inactive) in the assay on HaCat [1] and 2.47% (inactive) in the assay on NIH3T3.

As for `Cc1ccc(NC(=O)c2ccc(CN3CCNCC3)cc2)cc1Nc1nccc(-c2cccnc2)n1`, in the assay with CRL-7250, the max response was -21.4% (inactive). The Potency in the assay on HEK293 was 10.3 µM (active). For the same compound, the call in the assay with HaCat [1], in the assay on NIH3T3 and in the assay with HACAT [2] was inactive.

For `C/C1=C/CCC2=CC(OC2=O)C(C)(C)/C=C/C1=O` (stereo unspecified), the Potency was 2.31 µM (active) in the assay on CRL-7250, 1.3 µM (active) in the assay with HEK293, 2.59 µM (active) in the assay on HaCat [1] and 4.11 µM (active) with NIH3T3.

The values are drawn from PubChem BioAssay (NCATS).
